# Compound activity from PubChem.
# Most compounds without a hit are left out; they make up all but 3.4% or so of the library.
# TEAD-YAP block = TEAD-YAP interaction inhibition | HEK-TIYL cells, TEAD-Gal4/YAP UAS-luciferase luminescence | inhibition, % at 9.12 µM | actives 1.4% (n = 640,000); in the data active = inhibition above about 32%;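 also: 0% = median of test compound wells and 100% = reference inhibitor wells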
# GPR151 ag = human GPR151 activation; Q8TDV0; PathHunter beta-arrestin GPR151 cells, luminescence; activation, % at 11.2 µM; actives 1% (n = 650,000); in the data active = activation above about 4.9%;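 also: 0% = median of compound wells and 100% = cells with positive control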
# MITF primary = human MITF inhibition, primary screen. O75030. AlphaScreen MITF homodimerization, bead proximity signal. inhibition, % at 2.6 µM. actives 0.91% (n = 650,000); in the data active = inhibition above about 50%;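 also: 0% = vehicle wells with protein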
# FBW7 act = human FBW7 E3 ligase activation, primary screen. Q969H0. AlphaScreen FBW7–phospho-cyclin E peptide binding, activator screen. normalized activity (activation), % at 26.1 µM. actives 0.13% (n = 650,000). AID 1259310; in the data active = normalized activity above about 1.9%;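 also: purified mutant Fbw7 with reduced substrate affinity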
# Target sequence (Q969H0 whole entry, looked up): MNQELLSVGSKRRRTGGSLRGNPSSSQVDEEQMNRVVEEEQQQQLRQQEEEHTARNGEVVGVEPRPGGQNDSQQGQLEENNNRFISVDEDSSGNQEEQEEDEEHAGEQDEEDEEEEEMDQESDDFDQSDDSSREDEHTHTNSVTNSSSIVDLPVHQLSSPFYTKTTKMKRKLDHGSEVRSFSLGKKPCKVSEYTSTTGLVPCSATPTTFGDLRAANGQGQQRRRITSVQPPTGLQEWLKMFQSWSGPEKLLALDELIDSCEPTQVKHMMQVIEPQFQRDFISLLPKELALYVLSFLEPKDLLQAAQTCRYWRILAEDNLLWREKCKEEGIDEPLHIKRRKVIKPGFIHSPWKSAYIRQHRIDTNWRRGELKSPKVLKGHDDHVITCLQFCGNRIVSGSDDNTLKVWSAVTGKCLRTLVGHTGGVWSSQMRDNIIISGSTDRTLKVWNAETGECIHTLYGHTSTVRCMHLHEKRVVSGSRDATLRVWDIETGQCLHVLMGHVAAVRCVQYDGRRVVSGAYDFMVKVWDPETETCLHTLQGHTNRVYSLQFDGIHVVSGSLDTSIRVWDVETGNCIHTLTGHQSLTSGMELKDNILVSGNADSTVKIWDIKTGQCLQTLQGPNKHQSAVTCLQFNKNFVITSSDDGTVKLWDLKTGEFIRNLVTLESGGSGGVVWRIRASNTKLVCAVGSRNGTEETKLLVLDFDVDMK
# MITF inh conf = human MITF inhibition, confirmation; shares compounds with MITF primary; AlphaScreen MITF homodimerization, biotin/His-MITF beads; inhibition, % at 2.6 µM; actives 16% (n = 4,700);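 active = inhibition above a cutoff derived from the DMSO control wells, cut at about 28% in these data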;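 also: 0% = MITF dimer wells with DMSO only; inhibitors lower the bead chemiluminescence by keeping MITF from dimerizing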
# AlphaScreen DR = optically interferes with AlphaScreen signal in dose response; shares compounds with MITF primary; AlphaScreen optical interference counterscreen, cell-free; IC50, µM; actives 6% (n = 480); AID 1259373; call rule not given here
# AS interf ctr = AlphaScreen optical interference, counter-screen | shares compounds with MITF primary | LysRS AlphaScreen counterscreen, signal interference, triplicate | inhibition, % at 2.6 µM | actives 7.6% (n = 4,700) | AID 1259376;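 active = inhibition above a cutoff derived from the DMSO control wells, cut at about 30% in these data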
# * = called active by the depositor; . = no result given.
SMILES,TEAD-YAP block,GPR151 ag,MITF primary,FBW7 act,MITF inh conf,AS interf ctr,others
Fc1cccc(CN2CCN(Cc3ccc4ccccc4c3)CC2)c1,1.5,0.0,72.3*,0.0,10.5,20.8,
CC(=O)Nc1cc(-c2ccc(Cl)cc2)nn1-c1ccccc1,-4.4,1.4,80.9*,0.0,-3.2,-5.3,
COCC(=O)N1CCC(Oc2ccc(C(=O)NCCc3ccccc3)cc2)CC1,28.4,0.5,-5.3,-0.1,.,.,
COc1cc(CN2CCN(C(=O)c3cc(OC)c(OC)c(OC)c3)CC2)c([N+](=O)[O-])cc1OC,-3.8,-1.5,36.0,-0.4,.,.,
CNC(=O)Nc1ccc(Br)cc1,-6.5,0.9,-9.4,0.0,.,.,
O=c1c(Cl)c(Cl)cnn1-c1cccc(C(F)(F)F)c1,18.0,-0.6,10.4,0.1,.,.,
S=C(NCc1ccccn1)Nc1ccc2c(c1)OCO2,-1.5,2.3,-0.1,-0.4,.,.,
CN1CCCN(CC(=O)N2CCc3ccccc32)CC1,-3.8,0.8,77.6*,-0.6,3.8,4.6,
Cc1ccc(-n2ncc3c(Nc4cc(C)ccc4C)ncnc32)c(C)c1,2.5,-0.6,2.1,0.1,.,.,
OC(CNCCN1CCOCC1)COc1ccccc1 (stereo not given),-5.7,1.1,74.7*,0.0,4.0,1.9,
O=C(NCCN1CCOCC1)C(Cc1ccccc1)NS(=O)(=O)c1ccc(Cl)cc1 (stereo not given),9.2,-0.1,2.2,0.1,.,.,
O=c1c(CN2CCOc3ccc(CN4CCN(CCO)CC4)cc3C2)coc2ccccc12,-7.5,0.2,9.2,-0.1,.,.,
CS(=O)(=O)c1ncc(Cl)c(C(=O)Nc2cc(C(F)(F)F)ccc2Cl)n1,-2.4,2.6,16.0,0.0,.,.,
CCc1ccc(OCC(=O)N/N=C/c2ccccc2O)cc1,-1.0,0.0,-19.8,0.1,.,.,
COc1ccc(N(C(=O)COc2ccc(Br)cc2)S(=O)(=O)c2ccc(C)cc2)cc1,-12.8,0.5,62.5*,1.1,-2.5,11.9,
CC(C)CC(=O)N1CCN(Cc2ccccc2[N+](=O)[O-])CC1,-10.4,0.4,56.2*,0.1,11.3,23.6,
Cc1[nH][nH]c(=O)c1C(c1cccc(I)c1)c1c(C)[nH][nH]c1=O,6.9,0.1,7.0,-0.8,.,.,
COc1ccc(Cc2nnc(N/N=C/c3cccc([N+](=O)[O-])c3)[nH]c2=O)cc1OC,-0.9,-1.0,-9.5,0.2,.,.,
COc1ccc(C2C(C(=O)Nc3ccc(C)cc3)=C(C)Nc3ncnn32)cc1OC (stereo not given),-10.7,0.7,69.4*,0.1,7.4,12.4,
COc1ccc(C2CCN(Cc3cccnc3)CC2)cc1,2.0,0.1,64.0*,0.2,10.1,9.2,
Cc1cnc(N2CCN(c3ccccn3)CC2)nc1Nc1ccccc1,-3.1,-0.9,5.8,-0.1,.,.,
C=CCNCCOCCOc1ccc(C)cc1Br,-19.7,-0.3,59.9*,0.1,8.6,12.3,
Cn1cccc1CN1CCN(Cc2ccco2)CC1,-9.6,0.8,68.6*,0.1,2.4,10.0,
COc1cc(CN2CCC(C(=O)NC3CCCC3)CC2)ccc1O,4.6,0.5,59.6*,0.2,-15.7,2.0,
CCOC(=O)c1c(NC(=O)C2CC2c2ccccc2)sc(C)c1C (stereo not given),-5.7,0.9,-10.6,-0.1,.,.,
SMILES,TEAD-YAP block,GPR151 ag,MITF primary,FBW7 act,MITF inh conf,AS interf ctr,others
CC(C)CC(c1nnnn1CC1CCCO1)N1CCN(c2ccc(F)cc2)CC1 (stereo not given),11.9,1.4,0.9,0.0,.,.,
COc1cccc(-c2cc(C(=O)N/N=C/c3ccccc3O)[nH]n2)c1,-18.1,-1.4,22.5,0.1,.,.,
CC1CCCC(N2CCN(Cc3ccc4c(c3)OCO4)CC2)C1 (stereo not given),-16.5,-1.0,67.7*,0.7,-1.1,0.0,
O=C(CSc1nc2ccc(NC(=O)c3ccccc3[N+](=O)[O-])cc2s1)NC1CC1,-10.9,0.2,7.0,-0.3,.,.,
CCC1c2cccn2CCN1C(=O)CCc1nnc(CCc2ccc(OC)cc2)o1 (stereo not given),-6.8,2.4,1.7,0.2,.,.,
Cc1ccc2[nH]c(=O)c(=O)[nH]c2c1,10.7,2.1,81.7*,0.5,53.3*,-1.7,AlphaScreen DR=>12.1
O=C(Cn1cncn1)N/N=C/c1ccc(Br)cc1,-3.1,3.2,2.0,0.0,.,.,
O=[N+]([O-])c1ccccc1OCCCCN1CCNCC1,-9.6,-0.1,67.3*,0.0,3.8,5.5,
COc1cccc(CN2CCN(Cc3ccccn3)CC2)c1,5.7,-0.8,51.4*,-0.1,-2.4,-7.7,
